Measurements: PubChem BioAssay AID2289 (National Center for Advancing Translational Sciences (NCATS), 2010)
About 3,300 (0.97%) of roughly 340,000 compounds were called active. Not shown: some 9% with an inconclusive outcome. The call rests on the fitted dose curve; in most records, active means well fitted inhibition curve with a large enough effect; inconclusive means small, poorly fitted or top-dose-only effect, or effect the other way; inactive means flat fitted curve, though single readings scatter. Some of the results follow.

Test: qHTS Assay for Modulators of miRNAs and/or Inhibitors of miR-21; further: nearly all actives have a fitted effect of over 55% in size
Conditions: HeLa miR-21-FLuc reporter, luciferase luminescence, 48 h; actives lower the signal
Summary of the method: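 Compounds were titrated across several concentrations (up to approximately 40 uM) and incubated 48 hours with HeLa miR-21-FLuc reporter cells (miR-21 target sequence downstream of FLuc, endogenous miR-21). Readout was firefly luciferase luminescence after lytic detection reagent.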
Potency means the concentration at half of the fitted maximal effect.

Potency, active:
C(=N\N=C\c1cccs1)/c1cccs1 5.21 µM
CCc1ccc(CNc2ccc3c(c2)ncn3CC)cc1 5.21 µM
CCn1cnc2cc(NCc3ccc(C)cc3)ccc21 5.21 µM
Cc1ccccc1OCCSc1nnc(C)n1-c1ccccc1 14.7 µM
Cc1cccc(C(=O)Nc2sc3c(c2C#N)CCCCC3)c1 0.261 µM
Cc1ccc2scc(N3CCCCC3C)c(=O)c2c1 (stereo not given) 14.7 µM
COc1cc(/C=N/Nc2ccccc2C(F)(F)F)ccc1O 16.5 µM
N#Cc1c(N2CCOCC2)nsc1-c1ccccc1 13.1 µM
CCOC(=O)N/N=C1\CCc2ccccc21 11.7 µM
O=C(O)c1cccc(N/N=C/C2=C(Cl)c3cc(Cl)ccc3SC2)c1 0.261 µM
NS(=O)(=O)c1ccccc1NC(=O)c1c(O)c2ccccc2[nH]c1=O 0.736 µM
O=C(N/N=C/C(Cl)=C\c1ccccc1)c1cccs1 1.85 µM
Cc1cccc2nc(CSc3nc4ccccc4o3)cn12 18.5 µM
O=C(c1cc(-c2cccc(Cl)c2)on1)N1CCCCCC1 4.65 µM
COc1ccc(NC(=S)Nc2cc(C)ccn2)c(OC)c1 1.65 µM
CCN(CC)c1nc(C)nc2c1cnn2CCc1ccccc1 5.85 µM
O=C(NCc1csc(-c2cccs2)n1)C1CCCCC1 5.21 µM
Cc1cc2ncc(-c3ccccc3)nc2cc1C 0.656 µM
O=C(CNC(=O)c1cccs1)c1ccc(Br)cc1 3.29 µM
CN(C(=O)c1cc(-c2ccccc2)on1)C1CCCCC1 2.07 µM
O=C(OCc1ccccc1F)c1ccc2c(c1)OCCO2 18.5 µM
CCCCOc1ccc(-c2cnc3ccccc3n2)cc1 0.656 µM
COc1nccnc1NS(=O)(=O)c1ccc(NCc2cc(Br)ccc2O)cc1 18.5 µM
O=C(NC1CCCCC1)c1cc(-c2ccccc2O)on1 7.36 µM
Nc1c(C(=O)Nc2ccccc2Br)sc2nc(-c3cccs3)ccc12 7.36 µM
COc1ccc(Cl)c2c1[nH]c1nc(SCc3ccccn3)nnc12 1.65 µM
O=C(O)c1ccc(N/N=C2/CCCc3ccccc32)cc1 6.56 µM
Cc1cc(NC(=S)Nc2ccc(C)c(Cl)c2)n[nH]1 7.36 µM
NNCCc1ccccc1 14.7 µM
COc1ccc(C(=O)/C=C/Nc2cc(C)on2)cc1 2.93 µM
Cc1cccc2cc(/C=N/Nc3ccc(C(=O)O)cc3)c(Cl)nc12 0.521 µM
Cc1ccc(NC(=S)NNC(=O)c2nn(C)c(C)c2Cl)cc1 5.85 µM
CCN(CC)C(=O)c1sc2nc(-c3ccccc3)ccc2c1N 1.47 µM
CC1CN(C(=O)N2CCC(C(=O)NCc3cccs3)CC2)c2ccccc2O1 (stereo not given) 1.47 µM
COc1ncccc1-c1nnn(-c2ccc(C)cc2)n1 1.47 µM
Fc1ccccc1-c1nc(-c2ccccc2)no1 1.17 µM
COc1ccccc1C(=O)O/N=C(\N)c1ccccc1Cl 3.29 µM
Cc1ccc(OCC(=O)Nc2cccc(C(=O)OCc3cc(=O)n4nc(C)sc4n3)c2)cc1 0.736 µM
Oc1c(C2=NCCNC(C(F)(F)F)=C2)ccc2ccccc12 2.07 µM
Cn1c(C(=O)NCC2CCCO2)cc2oc3ccccc3c21 (stereo not given) 2.07 µM
COc1ccccc1Nc1ncc2c(n1)CCN(CC(C)C)C2 6.56 µM
CSc1nnc(-c2cc3c(s2)-c2ccccc2CC3)o1 1.17 µM
O=C(O)c1cnn(-c2nc(-c3ccc(F)cc3)cs2)c1C(F)(F)F 14.7 µM
Cc1ccc(NC(=O)/C=C2\NC(=O)CS2)cc1 16.5 µM
CNc1ccccc(-c2ccc3cc4c(cc3n2)OCO4)c1=O 2.61 µM
Cc1cc(NC(=O)c2ccco2)ccc1-n1cnnn1 7.36 µM
COc1ccc(C(=O)NCCSC2CCCCC2)cc1 7.36 µM
CCc1ccc2oc(C(=O)Nc3nonc3CC)c(C)c2c1 2.93 µM
C=CCN1C(=O)C(=O)N(Cc2nc3ccccc3s2)C1=O 11.7 µM
Cc1ccc(N=c2sc(C)c(C)n2C)cc1 11.7 µM
Cc1cc(C(=O)COC(=O)c2ccc(O)cc2)c(C)n1Cc1ccco1 1.85 µM
CC(O)c1ccc(OCCN(C)c2ccccn2)cc1 (stereo not given) 16.5 µM
CC(C)c1cc(C(N)=O)c(NC(=O)c2cccc(COc3ccc(Cl)cc3)c2)s1 0.585 µM
Cc1cc(=O)oc2cc(NC(=O)c3ccccc3OC(F)F)ccc12 8.26 µM
CC(C)c1ccc(NC(=O)Cn2ncc3ccccc32)cc1 7.36 µM
O=C(O)c1cnn(-c2nc(-c3ccc(Cl)cc3)cs2)c1C(F)(F)F 13.1 µM
COc1ccc(OCCSc2nc(N)cc(N)n2)cc1 3.29 µM
COc1ccc(NC(=O)CCCn2c(=O)c3cccn3c3ccccc32)c(OC)c1 2.07 µM
C=CCOc1c(Br)cc(/C=N/Nc2ccc(C(=O)O)cc2)cc1OCC 2.93 µM
COC(=O)c1ccc(NC(=S)Nc2ccccn2)cc1 2.07 µM
Cc1cc2oc(C(=O)Nc3nonc3C)c(C)c2cc1C 0.656 µM
Cn1cccc1/C=C1\SC(=O)N(c2ccccc2)C1=O 0.927 µM
Cc1ccc(NC(=O)Nc2ccc3c(c2)OCO3)cc1F 0.736 µM
CCN(C(=O)c1cc2ccccc2oc1=O)c1ccccc1 6.56 µM
CC(C)(C)c1ccc(-c2noc(-c3ccno3)n2)cc1 1.17 µM
C/C(=N\NC(=O)c1sccc1C)c1cccnc1 4.14 µM
O=C(Cn1cccc1C(=O)c1ccccc1)NCc1ccccc1Cl 11.7 µM
O=C(NCCc1c[nH]c2ccccc12)c1cnc2sccn2c1=O 3.29 µM
Cn1c(NC(=O)c2cccc(Cn3cc(Cl)cn3)c2)nc2ccccc21 4.65 µM
CCn1c(SCC(=O)O)nnc1-c1ccccc1OC 3.29 µM
O=C1N/C(=C\c2nc3ccccc3s2)c2ccccc21 0.0736 µM
COc1cc(Cl)c(C)cc1NC(=O)c1cccc(OC)c1OC 5.21 µM
Cc1ccc(-c2cn(-c3ccccc3)c(SCC(=O)NC3CCS(=O)(=O)C3)n2)cc1C (stereo not given) 7.36 µM
COc1ccc(CN=C(C)c2c(C(F)(F)F)[nH]n(-c3nc4ccccc4s3)c2=O)cc1 7.36 µM
COc1cccc(C(=O)Nc2ccc3c(c2)C(=O)c2ccccc2C3=O)c1 2.93 µM
COc1ccc(C(=O)NC(=S)Nc2ccccc2F)cc1 1.04 µM
Brc1c(CSc2nc3ccccc3o2)nc2ncccn12 7.36 µM
CC(=O)Nc1cc2nn(-c3ccccc3)nc2cc1Cl 0.464 µM
CCN=C1S/C(=C\c2sccc2C)C(=O)N1CC 16.5 µM
O=C(/C=C/c1ccc(F)cc1)NC(=S)N1CCN(c2ccccn2)CC1 13.1 µM
Cc1nn(Cc2ccccc2Cl)c(Cl)c1C(=O)NCCc1ccccc1 2.07 µM
C=CCn1c2ccccc2c(=O)c2cc(C#CC3(O)CCCCC3)ccc21 0.414 µM
Nc1nc(Nc2ccc(Cl)cc2Cl)nc(C(F)(F)F)n1 6.56 µM
Cc1cc2c([nH]c3ccccc32)c2c1OC(C)(C)C=C2 3.69 µM
O=C(Nc1ccccc1O)c1cc2cc(Br)ccc2oc1=O 0.521 µM
N/C(=N\OC(=O)c1ccc2c(c1)OCO2)c1cccnc1 3.69 µM
COc1ccc(CNc2nc(-c3ccccc3)nn2C(=O)c2ccc([N+](=O)[O-])cc2)cc1 14.7 µM
Cc1nn(Cc2c(F)c(F)c(F)c(F)c2F)c(C)c1NC(=O)c1cccc(COc2ccc(Cl)cc2)c1 7.36 µM
C/C(=N\Nc1ccc(C)c(Cl)c1)c1cccnc1 13.1 µM
Clc1c(-c2ccccc2)nc2ccccn12 5.21 µM
Cc1nc2c(-c3ccccc3)cnn2c(N2CCOCC2)c1C 2.33 µM
O=C(Nc1ccccc1F)c1ccc(Cn2cc(Cl)cn2)cc1 10.4 µM
Cc1cs/c(=N\N=C\c2ccc(O)cc2)n1Cc1ccco1 11.7 µM
Cc1occc1C(=O)N/N=C/c1ccc(Br)s1 6.56 µM
COc1ccc(Cl)cc1C(=O)Nc1ccc2oc(-c3ccc(C(C)(C)C)cc3)nc2c1 4.65 µM
Cc1c2ccccc2nc2c(F)c(NC(C)C)c(F)c(F)c12 16.5 µM
Cn1c(CSc2nc3ccccc3s2)nc2ccccc21 4.14 µM
CCOC(=O)c1ccc(NC(=O)C(CC)Sc2nc3ncccc3o2)cc1 (stereo not given) 4.65 µM
COc1ccccc1C(=O)N/N=C/c1ccc2c(c1)OCO2 3.29 µM
Cc1ccsc1C(=O)Nc1ccc(OCc2ccccc2)cc1 1.65 µM
Cc1ccc(CONC(=O)c2ccccc2)cc1 18.5 µM
Cc1ccccc1CNC(=O)Cc1ccccc1[N+](=O)[O-] 5.21 µM
Cc1cc(N/N=C/c2ccccc2Br)nc2ccccc12 13.1 µM
COc1c2c(cc3oc(=O)ccc13)OC(C)(C)C=C2 18.5 µM
O=C(CSCc1ccccc1)N=Nc1c(O)[nH]c2ccccc12 16.5 µM
